APP 5UTR inh: APP translation inhibition. SH-SY5Y APP 5'UTR-luciferase reporter, luminescence. inhibition, % at 2 µM. hit rate 0.82% among 190,000;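 active = inhibition above a set limit, derived from the sample mean plus 3 SD, cut at about 45% in these data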
aSyn UTR inh: 5' untranslated region of α-synuclein, MLPCN primary screen. AID 1813. inhibition, % (tested at 7.5 µM). alpha-synuclein 5'UTR reporter, inhibitor activity. hit rate 0.82% among 300,000; in the data active = inhibition above about 60%;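 also: H4 neuroglioblastoma cells stably carrying SNCA 5'UTR luciferase fusion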
BaF3 parental: counter-screen for JAK2V617F inhibitors: parental Ba/F3 viability inhibitors. AID 1486. inhibition, % at 5.6 µM. hit rate 1.1% among 220,000. CellTiter-Glo ATP luminescence;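 active = inhibition above a per-campaign cutoff, the mean inhibition of all tested compounds plus 3 SD, cut at about 27% in these data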
IEC-6 cytotox: kills IEC-6 intestinal cells in KLF5 counter-screen; IEC-6 cytotoxicity, luminescence viability; inhibition, % at 5 µM; hit rate 0.78% among 290,000; in the data active = inhibition above about 22%
Ba/F3 V617F tox: lowers viability of Ba/F3 cells expressing EpoR and JAK2V617F. ATP luminescence. inhibition, % at 5.6 µM. hit rate 1.1% among 220,000. AID 1446;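 active = inhibition above the campaign mean plus 3 SD over all tested compounds, cut at about 24% in these data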;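 also: cytokine-independent growth of Ba/F3 cells driven by EpoR plus mutant JAK2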
KLF5 inh: kruppel-like factor 5 inhibition. DLD-1 KLF5 promoter-luciferase reporter, luminescence. inhibition, % at 5 µM. hit rate 0.23% among 290,000;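 active = inhibition above a per-plate limit of that plate's mean compound inhibition plus 3 SD, cut at about 60% in these data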;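 also: higher means less KLF5 promoter-driven luciferase light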
Of the large screens only hits and unclear results are named; the others gave an inactive call. An excerpt weighted towards active compounds, which were near 2.2% of everything screened.

O=[N+]([O-])c1cc2c(cc1/C=N\NS(=O)(=O)c1ccccc1)OCO2	none
COc1ccc2c(C)c(C(=O)N3CCN(Cc4ccccc4)CC3)oc2c1	none (no result: APP 5UTR inh, BaF3 parental, Ba/F3 V617F tox)
CC(=O)OCCNc1cc(Sc2nc3ccccc3[nH]2)c2nonc2c1[N+](=O)[O-]	APP 5UTR inh 79.3
Cn1c(-c2ccccn2)[n+](C)c2ccccc21	none
O=C(CN1C(=O)NC2(CCCc3ccccc32)C1=O)Nc1cccc(S(=O)(=O)N2CCCCC2)c1 (stereo not given)	none
CC(=O)c1c(O)cc(=O)oc1-c1ccc(C)cc1	none (no result: APP 5UTR inh, BaF3 parental, IEC-6 cytotox, Ba/F3 V617F tox, KLF5 inh)
CCOC(=O)c1c(C)[nH]c(C)c1C(=O)COC(=O)/C=C/c1ccc(OC(F)F)cc1	none
N/C(=N\OC(=O)c1ccccc1Cl)c1ccccn1	aSyn UTR inh 84.4
Cc1cc(C)c(S(=O)(=O)N2CCCOC2CNC(=O)C(=O)NCc2cccs2)c(C)c1 (stereo not given)	none
COc1ccccc1C(=O)N=Nc1c(O)[nH]c2ccc([N+](=O)[O-])cc12	Ba/F3 V617F tox 60 (no result: aSyn UTR inh)
Cc1ccccc1CN1C(=O)c2ccccc2S1(=O)=O	none (no result: APP 5UTR inh, BaF3 parental, Ba/F3 V617F tox)
COc1nc(N=C(N)N)nc2ccc(C)cc12	BaF3 parental 55.8, Ba/F3 V617F tox 54.8
Cc1ccc(/C=C2\SC(=S)N(CCCC(=O)Nc3ccccn3)C2=O)cc1	APP 5UTR inh 55, aSyn UTR inh 107
N/C(=N\OC(=O)c1cccc(Br)c1)c1ccccn1	aSyn UTR inh 71.8 (no result: APP 5UTR inh, BaF3 parental, Ba/F3 V617F tox)
CCN1C(=O)C(CC(=O)Nc2ccc(OC)cc2)N(CCCN2CCN(c3ccc(OC)cc3)CC2)C1=S (stereo not given)	none
CC(C)CNC(=O)NC(=O)COc1ncnc2sccc12	none
CCc1ccc(-c2nc(CSCC(=O)N3CCN(c4ccccn4)CC3)c(C)o2)cc1	aSyn UTR inh 81.6
O=S(=O)(Nc1cc(Sc2cccc3cccnc23)c(O)c2ccccc12)c1ccc(F)cc1	APP 5UTR inh 78.1, IEC-6 cytotox 50.9
S=C(Nc1ccccc1)Nc1nc2ccccc2n1CCOc1ccc(Cl)cc1	none
COc1ccc(S(=O)(=O)Nc2cc(Sc3ncn[nH]3)c(O)c3ccccc23)cc1	BaF3 parental 86.6, Ba/F3 V617F tox 89.8, KLF5 inh 89.2 (no result: aSyn UTR inh)
O=C(Sc1cccc2cccnc12)c1ccc(F)cc1	APP 5UTR inh 71.3, BaF3 parental 40.8, IEC-6 cytotox 87.3, Ba/F3 V617F tox 43.1 (no result: aSyn UTR inh)
Cc1ccc(NC(=S)N(CCN(C)C)C(C)c2ccco2)cc1Cl (stereo not given)	BaF3 parental 30, Ba/F3 V617F tox 27 (no result: APP 5UTR inh)
CCCCc1n(CC(=O)c2ccc(Cl)cc2)c2ccccc2[n+]1C	none
CCOc1cnn(-c2cc(Oc3ccc(C)cc3)ncn2)c(=O)c1Cl	APP 5UTR inh 74.3
Cc1c(NC(=O)Nc2cccs2)cccc1[N+](=O)[O-]	BaF3 parental 29.4
CC(NC(=O)COC(=O)c1ccc2c(c1)S(=O)(=O)N=C1CCCCCN12)C12CC3CC(CC(C3)C1)C2 (stereo not given)	aSyn UTR inh 67.8
CCOc1ccc(-c2nc(CSCC(=O)NC3CC3)c(C)o2)cc1	none (no result: APP 5UTR inh, BaF3 parental, Ba/F3 V617F tox)
CCOc1ccc(Oc2ccccc2NC(=O)CN2C(=O)NC3(CCCC3)C2=O)cc1	none (no result: APP 5UTR inh, BaF3 parental, IEC-6 cytotox, Ba/F3 V617F tox, KLF5 inh)
Cc1ccc(-c2nc(CSCC(=O)N3CCN(c4ccccn4)CC3)c(C)o2)cc1	none
CCCCCCCc1ccc(-c2ccc(O)cc2)nc1	none
CC(Nc1ccc(F)cc1)=[N+](C)CCNS(=O)(=O)c1ccc(Cl)cc1	none (no result: APP 5UTR inh, BaF3 parental, Ba/F3 V617F tox)
CCOC(=O)c1[nH]c(C)c(C(=O)OCC(=O)N2CCc3ccccc32)c1C	APP 5UTR inh 46
C=CCSc1nc2c(cnn2-c2ccccc2)c(=O)n1N	aSyn UTR inh 74.2 (no result: APP 5UTR inh)
COc1ccc(OC)c(-c2csc(NC(=O)c3ccc(OCC4CCCO4)cc3)n2)c1 (stereo not given)	BaF3 parental 30
COc1ccc(NS(=O)(=O)c2ccc(N3CCOCC3)c(NC(=O)c3ccco3)c2)cc1	BaF3 parental 41.6, Ba/F3 V617F tox 35.2
CCOc1ccc(-c2nc(CSCC(=O)N3CCN(c4cccc(OC)c4)CC3)c(C)o2)cc1	aSyn UTR inh 68.5 (no result: APP 5UTR inh)
N=c1c2c(n(Cc3ccc(F)cc3)c3c1CCC3)CCCC2	BaF3 parental 56.6, Ba/F3 V617F tox 54.8
COc1ccc(CN2CCc3ccccc3C2)c(OC)c1	none (no result: APP 5UTR inh)
CCOC(=O)C1CCN(C(=O)c2ccccc2NS(=O)(=O)c2ccc(F)cc2)CC1	none
CC(C)N1CCN(C(=O)C2CCC(=O)N(CCc3cccc(F)c3)C2)CC1 (stereo not given)	none (no result: APP 5UTR inh, BaF3 parental, Ba/F3 V617F tox)
Cc1cnc(NC(=O)CSc2ccc(Cl)cc2)s1	none
COc1ccc(S(=O)(=O)Nc2ccc(Oc3ncccn3)c(Cl)c2)cc1	APP 5UTR inh 46
O=C(Nc1ccccn1)c1ccc(Cl)c([N+](=O)[O-])c1	none
CC(C)(C)C(=O)Cn1ncc(N2CCCC2)c(Br)c1=O	none
CCOC(=O)/C(=C\c1cccnc1)C(=O)c1cc(C(C)=O)c(Nc2ccccc2)s1	aSyn UTR inh 82.9
CCCCCCCn1c(NC(=O)CC)nc2ccccc21	aSyn UTR inh 68 (no result: APP 5UTR inh)
C=CCn1c(C)c(/C=C/c2cc[n+](C)cc2)c2ccccc21	none (no result: APP 5UTR inh, BaF3 parental, Ba/F3 V617F tox)
COc1ccc(CNC(=O)CSc2nnc(-c3cccnc3)n2N)cc1	BaF3 parental 81.9
Cc1cc(NC(=O)CCC(=O)N(Cc2ccc(F)cc2)C(C(=O)NC2CCCC2)c2ccco2)no1 (stereo not given)	none (no result: APP 5UTR inh, BaF3 parental, Ba/F3 V617F tox)
Oc1c(N=NC(=S)Nc2ccccc2F)c2ccccc2n1Cc1ccccc1Cl	aSyn UTR inh 86.8
O=C(C1CCCO1)N1CCN(C(=S)Nc2ccc(F)c(Cl)c2)CC1 (stereo not given)	BaF3 parental 27, Ba/F3 V617F tox 28
CCC1C/C(=C/c2ccco2)C(=O)/C(=C/c2ccco2)C1 (stereo not given)	Ba/F3 V617F tox 30 (no result: aSyn UTR inh)
C[C@@H]1C[C@H](O)c2cc(Cl)ccc2N1	none
COc1cc(C2(c3ccc(O)c(OC)c3)C(=O)Nc3c(C)cc(Br)cc32)ccc1O	none (no result: APP 5UTR inh, BaF3 parental, IEC-6 cytotox, Ba/F3 V617F tox, KLF5 inh)
Cc1ccc(NC(=S)N(CCCN2CCN(C)CC2)Cc2cccs2)cc1C	BaF3 parental 29, Ba/F3 V617F tox 36
C/C(Cl)=C\Cn1c(O)c(N=NC(N)=S)c2ccccc21	none
C=CCn1c(O)c(N=NC(=S)Nc2cccc(C)c2)c2ccccc21	APP 5UTR inh 65.9, aSyn UTR inh 93.6
Cc1cnc(NC(=O)c2ccc(OCC3CCCO3)cc2)s1 (stereo not given)	aSyn UTR inh 79
O=C(Nc1ccc(Cl)cc1)/C(=C/c1ccc([N+](=O)[O-])cc1)c1nc2ccccc2s1	APP 5UTR inh 96.0 (no result: aSyn UTR inh)
Cc1cc(NC(=O)CCC(=O)N(Cc2ccco2)C2(C(=O)NC3CCCCC3)CCN(C)CC2)no1	BaF3 parental 89.0
COc1cc(OC)cc(C(=O)NNC(=O)c2ccccn2)c1	aSyn UTR inh 73
Nc1ccc(N2CCCCCC2)cc1	BaF3 parental 58.9, Ba/F3 V617F tox 43.1 (no result: aSyn UTR inh)
O=C1c2cc(F)ccc2-n2c1nc1ccccc1c2=O	aSyn UTR inh 65.8 (no result: APP 5UTR inh, BaF3 parental, Ba/F3 V617F tox)
Cn1c(Cc2ccccc2)[n+](C)c2ccccc21	BaF3 parental 68.9, Ba/F3 V617F tox 66.6
COc1cc(C(=O)NCC2(c3ccccc3)CCCC2)cc(OC)c1OC	none (no result: APP 5UTR inh, BaF3 parental, Ba/F3 V617F tox)
Cn1cccc1/C=N\NC(=O)c1cncc(Br)c1	none (no result: APP 5UTR inh)
COc1ccc(C(=O)N/N=C/c2ccc(OC(=O)c3ccccc3)cc2)cc1	none
COc1ccc(OC)c(-c2csc(NC(=O)C3=COCCO3)n2)c1	none (no result: APP 5UTR inh, BaF3 parental, IEC-6 cytotox, Ba/F3 V617F tox, KLF5 inh)
